Shown are actives, neighbours in structure and some others; about 19% of the full set was active somewhere.
HT1080 IDH1KD tx – HT-1080 IDH1 knockdown cell toxicity (counter line); Potency, µM (series often up to 46.1 µM), without a hit: at the highest dose activity, negative = toxicity, usual class: cytotoxic; AID 686971; 360,000 compounds, 2% hits; HT-1080 IDH1 knockdown viability, ATP luminescence, 48 h;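 note: potency is the fitted concentration of half-maximal effect; 0% = DMSO wells and -100% = cell-free medium wells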
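IDH1KD HT-1080 cells, 750/well, RPMI + 5% FBS; compound pinned after 2 h settling; 48 h, 37 °C; CellTiter-Glo luminescence; % activity normalised to DMSO and no-cell wells; curves fitted, classed by r2 and efficacy.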
TDP1 cell CPT – DT40-hTDP1 cell growth loss with CPT | chicken DT40 Tdp1-/-;hTDP1 cells + 20 nM CPT, ATP luminescence, 48 h | Potency, µM (series often up to 46.2 µM), for the others: at the highest dose activity change, negative = growth inhibition, hits mostly inhibitors | 420,000 compounds, 12% hits | AID 686979; note: potency is the fitted concentration of half-maximal effect; nearly all actives have a fitted effect of over 55% in size
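Cell growth measured by CellTiter-Glo luminescence after a minimum 48 h, 37 C compound exposure with 20 nM CPT in Tdp1-knockout DT40 cells stably expressing hTDP1, seeded 400/well; qHTS titration format.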
HT1080-NT tox – kills 2HG-producing HT-1080-NT fibrosarcoma cells. AID 686970. HT-1080-NT fibrosarcoma viability, CellTiter-Glo ATP luminescence, 48 h. 360,000 compounds, 1.6% hits. Potency, µM (highest dose often 46.1 µM), for the others: top-dose activity, negative = less viability, hits mostly cytotoxic;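 note: NT is the 2HG producing partner of a matched IDH1 knockdown line; potency is the fitted concentration of half-maximal effect; 0% = DMSO-treated cells and -100% = media-only wells without cells; nearly all actives have a fitted effect of over 55% in size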
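Luminescent CellTiter-Glo readout after 48 hours of compound exposure at 37 degrees C defined viability of HT-1080-NT cells. Activity was normalized to DMSO wells and cell-free media wells; concentration-response curves were fitted and assigned curve classes.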
IL-1B inflam inh – inhibitors of inflammasome signaling (IL-1 beta secretion) | THP-1 LPS/ATP IL-1B secretion, AlphaLISA, 16 h; stronger effect = lower value | activity change, % at 57.5 µM | 360,000 compounds, 4.7% hits; in the data active = activity change below about -50%; inconclusive = mostly about -30% to -49%
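Secreted IL-1B measured by AlphaLISA bead assay after 16 h compound exposure of THP-1 cells; compounds (final up to 57.5 uM) added 1 h before LPS (250 ng/mL) and ATP (1.25 mM) stimulation; lower signal means less secretion.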
TDP1 cell noCPT – qHTS for Inhibitors of human tyrosyl-DNA phosphodiesterase 1 (TDP1): qHTS in cells in absence of CPT. DT40 Tdp1-/- hTDP1 cells, no CPT, ATP luminescence, 48 h. Potency, µM (titrated, usually from 46.2 µM), without a hit: at the top dose activity change, negative = growth inhibition, most hits filed as inhibitors. 420,000 compounds, 15% hits; note: potency is the fitted concentration of half-maximal effect; nearly all actives have a fitted effect of over 55% in size
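No-CPT arm: Tdp1-/-;hTDP1 DT40 cells (400/well) plus compounds, incubated ≥48 hr at 37 °C. Readout CellTiter-Glo luminescence.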
Numbers without * were called inactive; ? = inconclusive; . = no result shown. Unless noted, calls come from the whole dose curve; as a rule, active = well fitted curve in the direction sought with a large enough effect; inconclusive = small, poorly fitted or top-dose-only effect, or another doubt; inactive = no such curve, though single readings can be large; an effect the other way counts as inactive or inconclusive. Unless noted, % is set by controls: 0 for no effect and ±100 for the full control effect.

SMILES	HT1080 IDH1KD tx	TDP1 cell CPT	HT1080-NT tox	IL-1B inflam inh	TDP1 cell noCPT
C=CCN1C(=O)NC(=O)/C(=C/c2ccc(OC)c(COc3ccc(NC(C)=O)cc3)c2)C1=O	?	2.59µM*	?	13.1	3.66µM*
CC(=O)C1CC[C@H]2C3CC[C@@H]4CC(O)CC[C@@]4(C)C3CC[C@]12C (stereo partly drawn)	.	1.7%	.	.	-27.9%
COc1cc2[nH]c(=S)n(-c3ccccc3)c(=O)c2cc1OC	5.3%	0.7%	0.5%	2.0	7.8%
CC[n+]1c(SC)ccc2cc(OC)ccc21	-0.5%	?	-1.0%	5.9	16.4µM*
Cc1ccc(C(=O)N2CCc3cc(CNC(=O)c4ccnn4C)ccc32)cc1	.	5.8µM*	.	.	9.2µM*
O=C(Nc1ccc2c(c1)OCCO2)c1cccn(Cc2cccc(F)c2)c1=O	.	20.6µM*	.	.	23.1µM*
Cc1cccc([N+](=O)[O-])c1	12.6%	3.7%	48.0%	?	-3.0%
CS(=O)(=O)c1ccc(C2=C(CNC(=O)c3nccs3)[C@H]3CC[C@@H](C2)N3Cc2ccccc2)cc1	3.5%	-2.8%	0.1%	-2.3	?
O=C(Oc1ccc(Cl)cc1)N1CCOCC1	11.1%	?	15.3%	-2.8	?
Cc1ccc(CN2C(=O)CN=C(c3ccccc3)c3ccccc32)cc1	1.2%	-24.7%	8.4%	-7.5	?

From PubChem BioAssay
